Reference: PubChem BioAssay AID1307 (SRMLSC, 2008)
Hit rate of the full screen: of about 1,200 compounds, fewer than 10 were called active. A selection follows. Measured potencies and affinities stand elsewhere. Values without a mark were called inactive.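 Rule for the calls: active = inhibition reaching a set limit at one or more tested concentrations; inactive = inhibition under that limit at every dose.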

Assay: yeast RAM network inhibitors, dose response, S. cerevisiae (AID 1307);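 note: 0% = DMSO vehicle wells and 100% = 10 µM 1-NA-PP1 control; higher inhibition means more yeast growth since RAM block rescues cells from 5-FOA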
Conditions: S. cerevisiae RAM network URA3 reporter, 5-FOA growth OD615, active compounds read high, yeast express analog-sensitive mutant Cbk1 kinase; at 100 µM unless noted

SMILES | max inhibition
Cc1ccc(NC(=O)COC(=O)CCC(=O)c2ccc(C(C)(C)C)cc2)c([N+](=O)[O-])c1 | 2.67% [at 0.196 µM]
CCOC(=O)c1sc(NC(=O)CCCn2nc([N+](=O)[O-])cc2C)c(C(=O)OCC)c1C | 4.45% [at 0.782 µM]
CCCCCCCCNC(=O)/C(C#N)=C/c1ccc(SC)cc1 | 5.43%
CCOC(=O)C(C)(C)N(Cc1cccc(C)c1)S(=O)(=O)c1cccc([N+](=O)[O-])c1 | 2.41% [at 50 µM]
O=C(Nc1ccccc1-c1nnc(SCc2ccccc2)o1)c1ccccc1 | 4.39% [at 3.125 µM]
Cc1ccc(-n2c(O)c(/C=N/c3ncn[nH]3)c3ccccc3c2=O)cc1 | 10.6%
COc1ccc(/C=C(\C#N)C(=O)NCCc2ccccc2)cc1OCc1ccccc1 | 4.42% [at 1.563 µM]
CCOC(=O)C1=C(c2ccccc2)N=c2s/c(=C\c3cc(OC)c(OC)c(OC)c3)c(=O)n2C1c1cccs1 (stereo not given) | 14.2%
O=C(COC(=O)c1cc(Cl)ccc1[N+](=O)[O-])NCc1ccc(Cl)cc1Cl | 4.62% [at 1.563 µM]
C=CCSc1nnc(CCCCCN2C(=O)c3cccc4cccc(c34)C2=O)o1 | 6.81%
Cc1ccc(/C=C/c2ccc(=O)n(Cc3ccccc3Cl)n2)cc1 | 3.92% [at 3.125 µM]
O=C(/C=C/c1cccc(C(F)(F)F)c1)Nc1cccc(C(F)(F)F)c1 | 2.77% [at 12.5 µM]
COc1ccc(C(=O)/C=C/c2ccc(OC)c(COc3ccccc3F)c2)cc1 | 3.26% [at 12.5 µM]
S=C(NCCC(c1ccccc1)c1ccccc1)Nc1ccccc1Cl | 2.81%
Cc1ccc(NC(=O)Cc2ccc(Cl)c(Cl)c2)cc1S(=O)(=O)N(C)C | 1.65%
CCN(CC)S(=O)(=O)c1cccc(C(=O)OCC(=O)c2ccc3c(c2)OCCO3)c1 | 3.81% [at 6.25 µM]
CC(C)Cn1c(N)c(-c2nc(C(C)C)c(C(=O)c3ccccc3F)s2)c(=O)n(C)c1=O | 7.65%
COc1cccc(CN(Cc2ccccc2F)S(=O)(=O)c2ccc(S(=O)(=O)NCc3ccccc3)cc2)c1 | 4.33%
COc1cccc(CN(Cc2ccco2)C(c2ccc(F)cc2)c2nnnn2C(C)(C)C)c1 (stereo not given) | 5.18%
O=C(COC(=O)c1ccc(CSc2ccc(Cl)cc2)cc1)Nc1ccccc1 | 4.59%
CCOC(=O)c1c(-c2ccc(OC)cc2)csc1NC(=O)CSc1ccccc1 | 5.06%
C=C(C)CNC(=S)Nc1nc2c(cc1C(=O)OCC)CCCC2 | 2.44% [at 25 µM]
COC(=O)c1cc(=O)n(CCc2ccccc2)c(=Nc2ccc(F)cc2)s1 | 4.08% [at 50 µM]
O=C(O)CSc1nc(-c2ccc(Cl)cc2)nc2c1oc1ccccc12 | 6.31% [at 50 µM]
COc1ccc(OC)c(NC(=O)C(Sc2ccccc2)c2ccccc2)c1 (stereo not given) | 4.44% [at 50 µM]

SMILES | max inhibition
O=C(Nc1ccccc1-c1nnc(SCc2ccccc2Cl)o1)c1ccccc1 | 2.67% [at 50 µM]
Cc1ccccc1N1C(=O)CC1(C#N)c1ccc(OCc2ccccc2)cc1 (stereo not given) | 3.12% [at 50 µM]
O=C(CC12CC3CC(CC(C3)C1)C2)NC(=S)NCc1ccco1 | 5.22% [at 50 µM]
Cc1ccc(Cl)cc1N1CCN(S(=O)(=O)c2ccc3[nH]c(=O)c(=O)[nH]c3c2)CC1 | 4.39%
O=C(CCCSc1nc2ccccc2[nH]1)Nc1nnc(-c2ccccc2)o1 | 1.46% [at 1.563 µM]
Cc1cc(NC(=O)COC(=O)C(Nc2ccc(C(F)(F)F)cc2Cl)C(C)C)no1 (stereo not given) | 3.28% [at 12.5 µM]
Cc1ccccc1NC(=O)CCCSc1nc2ccccc2s1 | 1.4% [at 25 µM]
O=C(OC(C(=O)Nc1cccc(C(F)(F)F)c1)c1ccccc1)C1CCCCC1 (stereo not given) | 3.65% [at 50 µM]
C=CCOc1c(Br)cc(CNc2ccc(NC(=O)C(C)C)c(OC)c2)cc1OCC | 2.15% [at 3.125 µM]
COc1ccccc1-n1c(COc2ccccc2-c2ccccc2)nnc1SCC(=O)c1c(N)n(C)c(=O)n(C)c1=O | 11.9%
COc1ccc(Br)cc1C(=O)Nc1ccccc1-c1ccccc1 | 6.2% [at 50 µM]
CCCC[C@@H]1C[C@H]1[C@@H](NC(=O)c1ccccc1)c1ccccc1C(F)(F)F | 3.06%
CCOc1ccccc1NC(=O)C(OC(=O)c1cc(C)oc1C)c1ccccc1 (stereo not given) | 4.82%
Cc1ccccc1Oc1ccc(-c2nc(N)nc(N)n2)cc1 | 3.9%
O=S(=O)(c1ccccc1F)N(Cc1ccco1)Cc1nnc(-c2ccccc2Br)o1 | 2.49% [at 1.563 µM]
Cc1ccc(C)c(N2CCN(C(=O)c3ccc(Cn4c(=S)[nH]c5ccc(N6CCOCC6)cc5c4=O)cc3)CC2)c1 | 5.67%
CCOC(=O)C(C)Sc1nc2c(c(-c3cccs3)c1C#N)CCC2 (stereo not given) | 3.89% [at 50 µM]
Cc1ccc(OCc2nnc(SCC(=O)Nc3ccc4c(c3)OCCO4)n2Cc2ccco2)cc1 | 0.12% [at 0.782 µM]
COC(=O)c1ccc(CSc2nc(-c3ccco3)cc(C(F)(F)F)n2)o1 | 5.27%
CCCCOc1nc2ccccc2nc1C(C#N)C(=O)NC1CCCCC1 (stereo not given) | 4.45%
COc1ccc(-c2ccc(-c3noc(C4CCCCC4)n3)c(OC)n2)cc1 | 3.89% [at 50 µM]
O=C(CSc1nc2ccccc2s1)CSc1nc2ccccc2s1 | 5.31%
O=C(Nc1ccccc1Cl)c1cccc(COc2cc(Cl)ccc2Cl)c1 | 2.59%
COc1ccc(Cc2nc(-c3ccc(-n4cccc4)cc3)no2)cc1OC | 5.67%
CCCCOc1cccc(C(=O)NC(=S)Nc2cccc(C(F)(F)F)c2)c1 | 4.25%
